Compounds with a hit are over-represented: about 4.9% of the library has one in this group of screens.
HSF1 inh = HSF1 inhibitors in luciferase reporter cells, primary screen, cell-based, NIH3T3, luminescence; NIH3T3-HGL HSE-luciferase, MG132-induced, luminescence 8 h; hits give low values; activity change, negative = inhibition, % at 7.5 µM (by protocol); AID 2098, 2009; hit rate 0.77% among 300,000;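 active = more than half of replicate wells show activity change below -50%, luminescence cut by over half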;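 also: luciferase reports HSF-1 transcriptional activity via heat shock element; 0% = median of DMSO wells and -100% = zero luminescence signal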
MPTP inh = mitochondrial permeability transition pore inhibitors, primary screen, biochemical, isolated mouse mitochondria, absorbance; hit rate 1.4% among 360,000; Ca2+ swelling absorbance, 30 min; inhibition, % at 10 µM;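 active = inhibition of 50% or more, scaled per plate between neutral and stimulator controls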;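 also: 0% = DMSO wells given calcium and 100% = 1 mM EGTA wells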
HSF-1 act = HSF-1 activators, primary screen, NIH3T3-HGL cells, MG132 stress, luminescence, single point; NIH3T3-HGL HSF-1 luciferase reporter, 8 h; 100% = twice DMSO control signal; activation, % at 9 µM; hit rate 1.7% among 300,000; AID 504408, 2011;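 active = mean replicate activation of at least 50% with a set share of replicates each reaching 50%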;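 also: 0% = median of the neutral control wells and 100% = twice that signal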
Platelet DG rel = inhibitors of platelet dense granule secretion, primary screen, cell-based, MLPCN, human platelets; hit rate 0.22% among 300,000; inhibition, %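 (compounds screened at 7.5 µM in platelet-rich plasma)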; human platelet-rich plasma, SFLLRN dense granule ATP release, luminescence;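 active = mean replicate score, as percent of positive control, at or above 50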
HSP90 refold inh = HSP90 inhibitors, primary screen, cell lysate, luminescence; AID 1789, 2009; hit rate 0.91% among 290,000; Rabbit reticulocyte lysate, luciferase refolding luminescence, 3 h; Heat shock protein HSP 90 (rabbit reticulocyte lysate; luciferase refolding); inhibition, % at 5.6 µM;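 active = inhibition above the screen-wide mean plus 3 SD, computed separately per campaign, cut at about 16% in these data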;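 also: 0% = DMSO wells and 100% = 60 µM geldanamycin wells; inhibitors lower the luminescence because luciferase stays unfolded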
dFosB act = activators of delta FosB homodimer, primary screen, biochemical, fluorescence polarization, TAMRA-CDK5 oligo, single point. Protein FosB (Mus musculus), P13346. purified delta FosB; percent of positive-control signal above neutral wells. activation, % at 25 µM. hit rate 0.99% among 340,000;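 active = mean activation above about 17%, with every replicate also reaching it, limit read from the data, passing the limit was not always enough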
Target sequence (P13346 whole entry, looked up): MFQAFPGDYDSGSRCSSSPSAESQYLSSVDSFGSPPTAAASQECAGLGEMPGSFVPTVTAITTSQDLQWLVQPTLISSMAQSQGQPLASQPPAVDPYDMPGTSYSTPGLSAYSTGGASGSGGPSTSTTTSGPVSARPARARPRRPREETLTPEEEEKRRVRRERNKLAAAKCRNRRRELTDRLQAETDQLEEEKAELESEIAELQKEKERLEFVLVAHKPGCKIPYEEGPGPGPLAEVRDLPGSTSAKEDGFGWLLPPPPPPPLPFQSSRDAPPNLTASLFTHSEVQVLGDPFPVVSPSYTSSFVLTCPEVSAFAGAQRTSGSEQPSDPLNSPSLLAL
* hit, by the source's call.

Screening O=C(Nc1nccs1)c1cn(-c2ccccc2)nc1-c1ccccc1 returned HSF1 inh -2, MPTP inh -2, HSF-1 act 13, Platelet DG rel -33, HSP90 refold inh 1 and dFosB act 6.
Screening O=c1c2c(nc3cc(-c4cccc(Cl)c4)[nH]n13)CCC2 returned HSF1 inh -3, MPTP inh 1, HSF-1 act -3, Platelet DG rel 7, HSP90 refold inh 1 and dFosB act 4.
`CN1CCc2c(sc3c2c(=O)n(-c2ccc(Cl)cc2)c2nncn32)C1` gave HSF1 inh -55*, MPTP inh -2, HSF-1 act -63, Platelet DG rel -5, HSP90 refold inh 2 and dFosB act -11.
`CC(=O)NC(=S)Nc1ccc(NC(=O)COc2ccc(C(C)C)cc2)cc1` gave HSF1 inh 4, MPTP inh 9, HSF-1 act 24, Platelet DG rel 4, HSP90 refold inh 0 and dFosB act -10.
`CC1(NC(=O)Nc2cccc3ccccc23)CCS(=O)(=O)C1` (stereo not given) gave HSF1 inh 12, MPTP inh -2, HSF-1 act 31, Platelet DG rel 1, HSP90 refold inh -6 and dFosB act -6.
`O=C(Nc1cccnc1)c1ccc([N+](=O)[O-])s1` gave MPTP inh 0 and dFosB act 0.
`Cc1ccc(CCNC(=O)c2cc(S(=O)(=O)N3CCOCC3)cn2C)cc1` gave HSF1 inh 1, MPTP inh 1, HSF-1 act 3, Platelet DG rel -5, HSP90 refold inh -2 and dFosB act -8.
Screening O=c1c2ccccc2nc(SCc2nnc(-c3ccccc3Br)o2)n1Cc1ccco1 returned HSF1 inh 64, MPTP inh 5, HSF-1 act 97*, Platelet DG rel 0, HSP90 refold inh 4 and dFosB act 3.
CN1C(=O)N(C)C(c2cccc([N+](=O)[O-])c2)C2=C1CCCC2=O (stereo not given) was read as HSF1 inh 6, MPTP inh -2, HSF-1 act 15, Platelet DG rel -1, HSP90 refold inh 3 and dFosB act -7.
CCOc1ccc(N=C(C)C2=C(O)c3ccccc3C2=O)cc1 was read as HSF1 inh 27, MPTP inh 4, HSF-1 act 63*, Platelet DG rel -1, HSP90 refold inh -3 and dFosB act 2.
Screening CC(C)COc1ccc(C(=O)Nc2ccc([N+](=O)[O-])cc2)cc1 returned HSF1 inh 8, MPTP inh -2, HSF-1 act 20, Platelet DG rel 8, HSP90 refold inh 0 and dFosB act -8.
O=C1CCCN1CC(O)CS(=O)(=O)Cc1ccccc1Cl (stereo not given) was read as HSF1 inh -6, MPTP inh -1, HSF-1 act 3, Platelet DG rel -6, HSP90 refold inh 1 and dFosB act 7.
Screening O=C(CCl)N=c1sccn1Cc1ccc(Cl)cc1Cl returned HSF1 inh -98*, MPTP inh 0, HSF-1 act -98, Platelet DG rel -12, HSP90 refold inh 0 and dFosB act 1.
Screening Cc1ccc(C(=O)OCC(=O)Nc2ccccc2)cc1NC(=O)c1ccco1 returned HSF1 inh -3, MPTP inh 1, HSF-1 act 9, Platelet DG rel -4, HSP90 refold inh 0 and dFosB act 27*.
Screening CSc1ncccc1C(=O)Nc1cc(Cl)ccc1N1CCOCC1 returned MPTP inh 0 and dFosB act -2.
`CCOC(=O)C1(CC2CCCCO2)CCN(Cc2nc3ccccc3[nH]2)CC1` (stereo not given) gave HSF1 inh -97*, MPTP inh 0, HSF-1 act -97, Platelet DG rel -16, HSP90 refold inh 2 and dFosB act -2.
Screening Cc1c(CC(=O)O)c(=O)oc2cc(OCc3ccc(Br)cc3)ccc12 returned HSF1 inh -5, MPTP inh 1, HSF-1 act 8, Platelet DG rel 3, HSP90 refold inh 17* and dFosB act -6.
`COc1cccc(C(O)c2nc(-c3cccc(C(=O)O)c3)cs2)c1` (stereo not given) gave MPTP inh 0.
For COc1ccc(C(=O)Nc2ccc3[nH]ccc3c2)cc1 the results were HSF1 inh 21, MPTP inh 1, HSF-1 act 47, Platelet DG rel 58* and dFosB act 4.
For N#Cc1ccc(NC(=O)COC(=O)c2cccnc2Cl)cc1 the results were MPTP inh 1 and dFosB act -5.
Screening CC(C)OCCCNC(=O)c1cccc2c1C(=O)c1ccc(Cl)cc1S2(=O)=O returned MPTP inh 1 and dFosB act 3.
Cc1ccc2nc(-c3ccc(NC(=O)Cc4cccs4)cc3)[nH]c2c1 was read as HSF1 inh 37, MPTP inh 0, HSF-1 act 76*, Platelet DG rel -5, HSP90 refold inh -5 and dFosB act 11.
Screening CCN(CC)C(=O)c1cn(CCC#N)nc1-c1ccc(F)cc1 returned HSF1 inh -2, MPTP inh 3, HSF-1 act -7, Platelet DG rel 6, HSP90 refold inh -1 and dFosB act -5.
O=C(O)c1nccnc1C(=O)NCCc1c[nH]c2ccccc12 was read as HSF1 inh 2, MPTP inh 0, HSF-1 act -5, Platelet DG rel -4, HSP90 refold inh -1 and dFosB act 1.
Screening Cc1nn(-c2ccccc2)c(Cl)c1CN(C(=O)CCl)c1ccc(Cl)cc1 returned HSF1 inh -86*, MPTP inh 3, HSF-1 act -85, Platelet DG rel 26, HSP90 refold inh 0 and dFosB act -11.
Cc1occc1C(=O)N=Nc1c(O)[nH]c2ccc(Br)cc12 was read as HSF1 inh 20, HSF-1 act 50*, Platelet DG rel -8 and HSP90 refold inh -1.
NC(=O)c1ccc(NC(=O)CC23CC4CC(CC(Br)(C4)C2)C3)cc1 was read as HSF1 inh 36, MPTP inh 1, HSF-1 act 76*, Platelet DG rel -1, HSP90 refold inh 3 and dFosB act 1.
NC(=O)C[N+]1(CC#CC(O)(c2ccccc2)c2ccccc2)CCCC1 was read as HSF1 inh -69*, MPTP inh 0, HSF-1 act -75, Platelet DG rel -11, HSP90 refold inh 4 and dFosB act -7.
